# Source: PubChem BioAssay
# Several values for one entry are separate records, joined by “and”; a condition that tells them apart may be missing. Identical values can stand only once. Records with an inconclusive call do not appear. Activity calls are given as the source filed them.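 The calls were made as follows, unless noted: active = normalized viability below 100% at a tested concentration; inactive = the rest.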
# Tests used:
# [1] = SU-DIPG-VI glioma cell viability, MIPE4.0 library, CellTiter-Glo luminescence, qHTS (AID 1347066; cut-off not given, nearly all actives have AC50 up to about 30 µM;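 also: cells exposed to compound for 48 hours before readout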); conditions: CellTiter-Glo ATP luminescence
# [2] = JHH-DIPG-1 glioma cell viability, MIPE5.0 library, CellTiter-Glo luminescence, qHTS (AID 1347067; cut-off not given, nearly all actives have AC50 up to about 26 µM;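 also: cells exposed to compound for 48 hours before readout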); conditions: JHH-DIPG-1 glioma viability, CellTiter-Glo ATP luminescence
# [3] = modifiers of HSF1 nuclear foci, imaging, Selleck Cancer Library (AID 1347162; in the data active = plate-normalised HSF1 focus index below about 0.46); conditions: human cells, at 10 µM; SSMD: measured here: HSF1 foci SSMD mean; cell count: measured here: cell number; plate-normalised HSF1 focus index: stronger effect = lower value
# [4] = phospholipid biosynthesis inhibitors in animal cells, primary screen, cell-based, LOPAC library, screen 4 (AID 1347384; call rule not given here); conditions: phospholipid biosynthesis inhibition screen, at 10 µM
# [5] = survival rescue of mitochondrial mutant cells in low glucose, primary screen, MELAS cybrids, Rieske KO mouse fibroblasts, CellTiter-Glo (AID 1508586;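 active = mean z-score across replicates of 1.96 or higher in either the MELAS or the Rieske mutant cell line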;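 also: z relative to plate mean and SD of compound and empty wells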)
# [6] = ovarian cancer cell viability with rucaparib, profiling panel, oncology-focused library, rucaparib conditional (AID 1508598); conditions: patient-derived ovarian cancer cells, CellTiter-Glo viability, 144 h, stronger effect = lower value
# [7] = biological target: NAD(+) hydrolase SARM1 (Homo sapiens) (UniProt Q6SZW1); experiment: SARM1 TIR NADase inhibitors, cell lysate, NAD-Glo luminescence (AID 1508614;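 active = compound whose remaining NAD level is above about 45 nM, limit read from the data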;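 also: higher remaining NAD means stronger inhibition of SARM1 NADase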); conditions: SAM-TIR HEK293T lysate NADase, at 1 µM, stronger effect = higher value
# Sequence of NAD(+) hydrolase SARM1 (Homo sapiens) (Q6SZW1 whole entry, looked up): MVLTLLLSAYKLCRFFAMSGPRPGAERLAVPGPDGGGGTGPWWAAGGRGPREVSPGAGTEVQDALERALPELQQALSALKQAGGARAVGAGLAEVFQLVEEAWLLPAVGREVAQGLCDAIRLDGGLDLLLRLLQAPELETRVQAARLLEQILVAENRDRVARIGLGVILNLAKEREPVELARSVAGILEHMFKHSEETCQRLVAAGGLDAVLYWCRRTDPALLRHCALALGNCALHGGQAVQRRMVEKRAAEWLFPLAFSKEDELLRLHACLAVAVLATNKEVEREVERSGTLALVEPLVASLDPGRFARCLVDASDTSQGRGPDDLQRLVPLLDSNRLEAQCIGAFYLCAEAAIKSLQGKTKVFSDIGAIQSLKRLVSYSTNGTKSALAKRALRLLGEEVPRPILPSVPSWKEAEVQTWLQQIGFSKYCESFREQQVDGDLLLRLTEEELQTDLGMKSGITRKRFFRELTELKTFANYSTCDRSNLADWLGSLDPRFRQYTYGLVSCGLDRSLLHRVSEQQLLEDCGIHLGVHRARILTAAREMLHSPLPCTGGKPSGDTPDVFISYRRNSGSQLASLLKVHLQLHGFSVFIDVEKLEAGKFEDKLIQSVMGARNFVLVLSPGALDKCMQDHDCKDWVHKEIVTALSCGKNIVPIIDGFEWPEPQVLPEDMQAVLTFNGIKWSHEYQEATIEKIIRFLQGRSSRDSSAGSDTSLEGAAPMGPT
# [8] = viability rescue of complex I mutant cybrids, primary screen, cell-based, galactose medium, ATP luminescence (AID 1645843;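 active = z-score of at least 1.8 in each of two replicates, scored against plate mean and spread of sample wells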;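 also: positive z means more ATP and so rescue of galactose-driven cybrid death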); conditions: complex I mutant cybrid cells, 72 h, stronger effect = higher value
# [9] = SU-DIPG-XXV glioma cell viability, MIPE5.0 library, qHTS (AID 1347068; cut-off not given, nearly all actives have IC50 up to about 30 µM)
# [10] = sensitizers of A549 cells to miR-34 induction, primary screen, imaging, A549 dox-inducible miR-34, nuclei and caspase counts (AID 1347080;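 active = compounds whose cell count with miR-34 switched on is under 0.7 times the count with it off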); conditions: A549 miR-34 inducible, Hoechst nuclei count, 48 h
# [11] = biological target: Mitogen-activated protein kinase 7 (Homo sapiens) (UniProt Q13164); experiment: ERK5 transactivation activators in reporter cells, primary screen, cell-based, HTS (AID 1508626;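 active = luciferase signal above three times the same-plate solvent-only control wells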;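 also: luciferase driven by Gal4-ERK5 fusion binding five Gal4 sites before minimal TATA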); conditions: HeLa Gal4-ERK5 transactivation, 18 h, at 5 µM, stronger effect = higher value
# Sequence of Mitogen-activated protein kinase 7 (Homo sapiens) (Q13164 whole entry, looked up, the tested form may be a part): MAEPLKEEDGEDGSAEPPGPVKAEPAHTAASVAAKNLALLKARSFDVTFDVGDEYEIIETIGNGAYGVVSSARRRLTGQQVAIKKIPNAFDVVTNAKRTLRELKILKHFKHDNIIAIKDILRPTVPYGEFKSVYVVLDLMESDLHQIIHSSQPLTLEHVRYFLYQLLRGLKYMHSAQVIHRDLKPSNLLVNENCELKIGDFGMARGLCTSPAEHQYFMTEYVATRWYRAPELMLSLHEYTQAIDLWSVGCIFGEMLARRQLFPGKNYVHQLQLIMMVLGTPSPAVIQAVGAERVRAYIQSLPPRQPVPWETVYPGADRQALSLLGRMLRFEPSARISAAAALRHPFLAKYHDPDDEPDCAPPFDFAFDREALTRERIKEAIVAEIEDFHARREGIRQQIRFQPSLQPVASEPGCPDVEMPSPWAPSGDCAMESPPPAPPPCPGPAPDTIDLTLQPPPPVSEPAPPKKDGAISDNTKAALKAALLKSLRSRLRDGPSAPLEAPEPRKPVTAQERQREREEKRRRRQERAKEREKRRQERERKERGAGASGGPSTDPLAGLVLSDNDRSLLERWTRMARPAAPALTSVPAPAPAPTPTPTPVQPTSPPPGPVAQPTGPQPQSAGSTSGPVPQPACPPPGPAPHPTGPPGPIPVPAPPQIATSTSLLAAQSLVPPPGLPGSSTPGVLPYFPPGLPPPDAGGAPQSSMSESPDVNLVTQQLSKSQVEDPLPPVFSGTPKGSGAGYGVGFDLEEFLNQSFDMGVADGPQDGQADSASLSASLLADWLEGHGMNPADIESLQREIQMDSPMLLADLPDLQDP
# [12] = MELAS cybrid survival, CellTiter-Glo 48 h, stronger effect = higher value
# [13] = Rieske KO mouse fibroblast survival, CellTiter-Glo 72 h
# [14] = stronger effect = lower value, cell number ratio, induced over uninduced
compound,measurement,setting,value
CC[C@@]1(O)C(=O)OCc2c1cc1n(c2=O)Cc2cc3c(CN(C)C)c(O)ccc3nc2-1,outcome,[1],inactive
same,AC50,[2],4.17 µM (active)
same,SSMD,[3],-8.15
same,cell count,[3],6870
same,plate-normalised HSF1 focus index,[3],0.582 (inactive)
same,outcome,[4],inactive
same,z-score,[5]; [12],-0.568 (inactive) and -2.28 (inactive) and -2.25 (inactive)
same,z-score,[5]; [13],0.849 and -0.703 and -1.06
same,viability,"[6]; at 0.000305 µM, OCI-C5x cells, with rucaparib 10 µM, 100% = cells with rucaparib alone",104% (inactive)
same,viability,"[6]; at 0.000305 µM, OCI-C5x cells, without rucaparib",104% (inactive)
same,viability,"[6]; at 0.000305 µM, OCI-P5x cells, with rucaparib 20 µM, 100% = cells with rucaparib alone",94.2% (active)
same,viability,"[6]; at 0.000305 µM, OCI-P5x cells, without rucaparib",107% (inactive)
same,viability,"[6]; at 0.00122 µM, OCI-C5x cells, with rucaparib 10 µM, 100% = cells with rucaparib alone",89.3% (active)
same,viability,"[6]; at 0.00122 µM, OCI-C5x cells, without rucaparib",92.9% (active)
same,viability,"[6]; at 0.00122 µM, OCI-P5x cells, with rucaparib 20 µM, 100% = cells with rucaparib alone",83.1% (active)
same,viability,"[6]; at 0.00122 µM, OCI-P5x cells, without rucaparib",79.7% (active)
same,viability,"[6]; at 0.00488 µM, OCI-C5x cells, with rucaparib 10 µM, 100% = cells with rucaparib alone",83.9% (active)
same,viability,"[6]; at 0.00488 µM, OCI-C5x cells, without rucaparib",62.6% (active)
same,viability,"[6]; at 0.00488 µM, OCI-P5x cells, with rucaparib 20 µM, 100% = cells with rucaparib alone",64.6% (active)
same,viability,"[6]; at 0.00488 µM, OCI-P5x cells, without rucaparib",49.2% (active)
same,viability,"[6]; at 0.0195 µM, OCI-C5x cells, with rucaparib 10 µM, 100% = cells with rucaparib alone",61.6% (active)
same,viability,"[6]; at 0.0195 µM, OCI-C5x cells, without rucaparib",46.1% (active)
same,viability,"[6]; at 0.0195 µM, OCI-P5x cells, with rucaparib 20 µM, 100% = cells with rucaparib alone",51.1% (active)
same,viability,"[6]; at 0.0195 µM, OCI-P5x cells, without rucaparib",31.5% (active)
same,viability,"[6]; at 0.0781 µM, OCI-C5x cells, with rucaparib 10 µM, 100% = cells with rucaparib alone",43.7% (active)
same,viability,"[6]; at 0.0781 µM, OCI-C5x cells, without rucaparib",22.5% (active)
same,viability,"[6]; at 0.0781 µM, OCI-P5x cells, with rucaparib 20 µM, 100% = cells with rucaparib alone",31.5% (active)
same,viability,"[6]; at 0.0781 µM, OCI-P5x cells, without rucaparib",11.7% (active)
same,viability,"[6]; at 0.313 µM, OCI-C5x cells, with rucaparib 10 µM, 100% = cells with rucaparib alone",31% (active)
same,viability,"[6]; at 0.313 µM, OCI-C5x cells, without rucaparib",10.3% (active)
same,viability,"[6]; at 0.313 µM, OCI-P5x cells, with rucaparib 20 µM, 100% = cells with rucaparib alone",10.6% (active)
same,viability,"[6]; at 0.313 µM, OCI-P5x cells, without rucaparib",4.1% (active)
same,viability,"[6]; at 1.25 µM, OCI-C5x cells, with rucaparib 10 µM, 100% = cells with rucaparib alone",11.2% (active)
same,viability,"[6]; at 1.25 µM, OCI-C5x cells, without rucaparib",7.82% (active)
same,viability,"[6]; at 1.25 µM, OCI-P5x cells, with rucaparib 20 µM, 100% = cells with rucaparib alone",3.74% (active)
same,viability,"[6]; at 1.25 µM, OCI-P5x cells, without rucaparib",1.56% (active)
same,viability,"[6]; at 5 µM, OCI-C5x cells, with rucaparib 10 µM, 100% = cells with rucaparib alone",4.91% (active)
same,viability,"[6]; at 5 µM, OCI-C5x cells, without rucaparib",4% (active)
same,viability,"[6]; at 5 µM, OCI-P5x cells, with rucaparib 20 µM, 100% = cells with rucaparib alone",5.99% (active)
same,viability,"[6]; at 5 µM, OCI-P5x cells, without rucaparib",4.13% (active)
same,remaining NAD,[7],10 nM (inactive)
same,z-score,[8],-1.13 (inactive) and -1.87 (inactive) and -2.38 (inactive)
CC(=O)Nc1ccc(O)cc1,outcome,[1],inactive
same,outcome,[9],inactive
same,fold change,[10]; [14],0.829 (inactive) and 0.996 (inactive) and 0.866 (inactive)
same,fold change,[10]; measured here: relative caspase fold change +Dox/-Dox,0.925 and 0.621 and 1.43
same,cell count,"[10]; measured here: total cells with miR-34 induction, stronger effect = lower value",8180 and 9760 and 10200
same,cell count,[10]; measured here: total cells without miR-34 induction,9870 and 9800 and 11800
same,z-score,[5]; [12],0.35 (inactive)
same,z-score,[5]; [13],-0.0609
same,remaining NAD,[7],10 nM (inactive)
same,luciferase signal,[11],40 AU (inactive)
same,z-score,[8],-0.13 (inactive)
COc1cc(NS(=O)(=O)c2ccc(N)cc2)nc(OC)n1,outcome,[1],inactive
same,fold change,[10]; [14],0.911 (inactive) and 0.916 (inactive) and 0.961 (inactive)
same,z-score,[5]; [12],-0.175 (inactive) and 0.0464 (inactive) and -0.547 (inactive)
same,z-score,[5]; [13],0.68 and -0.334 and -1.37
same,remaining NAD,[7],10 nM (inactive)
same,luciferase signal,[11],48 AU (inactive)
same,z-score,[8],-0.135 (inactive)
